# Laboratory results as given in the supplement of paper PMC4466140.
# Target: SpBzz1-D2
# Assay: SPOT peptide array binding signal intensity (averaged, normalized) (arbitrary units (background-subtracted, floor 0; scale differs between SH3 domains)); higher = stronger binding of the SH3 domain to the peptide
# How it was run: (§1)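 GST-SH3 fusions from four yeast species, purified on glutathione Sepharose, were incubated at 10 μg/ml overnight at 4°C on membranes of synthetic 15-mer peptides in which cysteines were replaced with serines. Binding signal is the normalized, background-subtracted spot intensity averaged over replicates, in domain-specific arbitrary units.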
row,Binder,SPOT peptide array binding signal intensity
1,DRIRMFIRFPKFLLE,5.5
2,DHPKGPPPPPPPDEK,1.75

# Target: SpCyk3
# Assay: as above
# How it was run: as §1
row,Binder,SPOT peptide array binding signal intensity
1,DRIRMFIRFPKFLLE,16
2,DHPKGPPPPPPPDEK,≤ 0

# Target: SpHof1
# Assay: as above
# How it was run: as §1
row,Binder,SPOT peptide array binding signal intensity
1,DRIRMFIRFPKFLLE,264
2,DHPKGPPPPPPPDEK,1

# Target: SpHof1-2
# Assay: as above
# How it was run: as §1
row,Binder,SPOT peptide array binding signal intensity
1,DRIRMFIRFPKFLLE,35.8
2,DHPKGPPPPPPPDEK,6.5

# Target: SpHof1-3
# Assay: as above
# How it was run: as §1
row,Binder,SPOT peptide array binding signal intensity
1,DRIRMFIRFPKFLLE,1130
2,DHPKGPPPPPPPDEK,4

# Target: SpHse1
# Assay: as above
# How it was run: as §1
row,Binder,SPOT peptide array binding signal intensity
1,DRIRMFIRFPKFLLE,1300
2,DHPKGPPPPPPPDEK,87.2

# Target: SpLsb1
# Assay: as above
# How it was run: as §1
row,Binder,SPOT peptide array binding signal intensity
1,DRIRMFIRFPKFLLE,1.25
2,DHPKGPPPPPPPDEK,≤ 0

# Target: SpLsb4
# Assay: as above
# How it was run: as §1
row,Binder,SPOT peptide array binding signal intensity
1,DRIRMFIRFPKFLLE,139
2,DHPKGPPPPPPPDEK,≤ 0

# Target: SpMyo1
# Assay: as above
# How it was run: as §1
row,Binder,SPOT peptide array binding signal intensity
1,DRIRMFIRFPKFLLE,10.8
2,DHPKGPPPPPPPDEK,1880

# Target: SpNbp2
# Assay: as above
# How it was run: as §1
row,Binder,SPOT peptide array binding signal intensity
1,DRIRMFIRFPKFLLE,957
2,DHPKGPPPPPPPDEK,18.5

# Target: SpPex13
# Assay: as above
# How it was run: as §1
row,Binder,SPOT peptide array binding signal intensity
1,DRIRMFIRFPKFLLE,38
2,DHPKGPPPPPPPDEK,10

# Target: SpRvs167
# Assay: as above
# How it was run: as §1
row,Binder,SPOT peptide array binding signal intensity
1,DRIRMFIRFPKFLLE,40.3
2,DHPKGPPPPPPPDEK,≤ 0

# Target: SpSla1-D1-D2
# Assay: as above
# How it was run: as §1
row,Binder,SPOT peptide array binding signal intensity
1,DRIRMFIRFPKFLLE,≤ 0
2,DHPKGPPPPPPPDEK,10

# Target: SpSla1-D3
# Assay: as above
# How it was run: as §1
row,Binder,SPOT peptide array binding signal intensity
1,DRIRMFIRFPKFLLE,49
2,DHPKGPPPPPPPDEK,13

# Target: AgAbp1
# Assay: as above
# How it was run: as §1
row,Binder,SPOT peptide array binding signal intensity
1,DHPKGPPPPPPPDEK,9

# Target: AgBbc1
# Assay: as above
# How it was run: as §1
row,Binder,SPOT peptide array binding signal intensity
1,DHPKGPPPPPPPDEK,3.75

# Target: AgBem1-D1
# Assay: as above
# How it was run: as §1
row,Binder,SPOT peptide array binding signal intensity
1,DHPKGPPPPPPPDEK,≤ 0

# Target: AgBzz1-D1
# Assay: as above
# How it was run: as §1
row,Binder,SPOT peptide array binding signal intensity
1,DHPKGPPPPPPPDEK,1100

# Target: AgBzz1-D2
# Assay: as above
# How it was run: as §1
row,Binder,SPOT peptide array binding signal intensity
1,DHPKGPPPPPPPDEK,111

# Target: AgCyk3
# Assay: as above
# How it was run: as §1
row,Binder,SPOT peptide array binding signal intensity
1,DHPKGPPPPPPPDEK,≤ 0

# Target: AgFus1
# Assay: as above
# How it was run: as §1
row,Binder,SPOT peptide array binding signal intensity
1,DHPKGPPPPPPPDEK,6.5

# Target: AgHof1
# Assay: as above
# How it was run: as §1
row,Binder,SPOT peptide array binding signal intensity
1,DHPKGPPPPPPPDEK,≤ 0

# Target: AgHse1
# Assay: as above
# How it was run: as §1
row,Binder,SPOT peptide array binding signal intensity
1,DHPKGPPPPPPPDEK,33

# Target: AgLsb1
# Assay: as above
# How it was run: as §1
row,Binder,SPOT peptide array binding signal intensity
1,DHPKGPPPPPPPDEK,1.5

# Target: AgLsb4
# Assay: as above
# How it was run: as §1
row,Binder,SPOT peptide array binding signal intensity
1,DHPKGPPPPPPPDEK,≤ 0

# Target: AgMyo5
# Assay: as above
# How it was run: as §1
row,Binder,SPOT peptide array binding signal intensity
1,DHPKGPPPPPPPDEK,1710

# Target: AgNbp2
# Assay: as above
# How it was run: as §1
row,Binder,SPOT peptide array binding signal intensity
1,DHPKGPPPPPPPDEK,7

# Target: AgRvs167
# Assay: as above
# How it was run: as §1
row,Binder,SPOT peptide array binding signal intensity
1,DHPKGPPPPPPPDEK,1.17

# Target: AgSho1
# Assay: as above
# How it was run: as §1
row,Binder,SPOT peptide array binding signal intensity
1,DHPKGPPPPPPPDEK,≤ 0

# Target: AgSla1-D1-D2
# Assay: as above
# How it was run: as §1
row,Binder,SPOT peptide array binding signal intensity
1,DHPKGPPPPPPPDEK,14

# Target: AgSla1-D3
# Assay: as above
# How it was run: as §1
row,Binder,SPOT peptide array binding signal intensity
1,DHPKGPPPPPPPDEK,297

# Target: CaAbp1-D1
# Assay: as above
# How it was run: as §1
row,Binder,SPOT peptide array binding signal intensity
1,DHPKGPPPPPPPDEK,1.5

# Target: CaAbp1-D2
# Assay: as above
# How it was run: as §1
row,Binder,SPOT peptide array binding signal intensity
1,DHPKGPPPPPPPDEK,1

# Target: CaBbc1
# Assay: as above
# How it was run: as §1
row,Binder,SPOT peptide array binding signal intensity
1,DHPKGPPPPPPPDEK,≤ 0

# Target: CaBem1-D1
# Assay: as above
# How it was run: as §1
row,Binder,SPOT peptide array binding signal intensity
1,DHPKGPPPPPPPDEK,≤ 0

# Target: CaBzz1-D1
# Assay: as above
# How it was run: as §1
row,Binder,SPOT peptide array binding signal intensity
1,DHPKGPPPPPPPDEK,2890

# Target: CaBzz1-D2
# Assay: as above
# How it was run: as §1
row,Binder,SPOT peptide array binding signal intensity
1,DHPKGPPPPPPPDEK,2700

# Target: CaCyk3
# Assay: as above
# How it was run: as §1
row,Binder,SPOT peptide array binding signal intensity
1,DHPKGPPPPPPPDEK,≤ 0

# Target: CaFus1
# Assay: as above
# How it was run: as §1
row,Binder,SPOT peptide array binding signal intensity
1,DHPKGPPPPPPPDEK,≤ 0

# Target: CaHof1
# Assay: as above
# How it was run: as §1
row,Binder,SPOT peptide array binding signal intensity
1,DHPKGPPPPPPPDEK,2.5

# Target: CaHse1
# Assay: as above
# How it was run: as §1
row,Binder,SPOT peptide array binding signal intensity
1,DHPKGPPPPPPPDEK,6

# Target: CaLsb1
# Assay: as above
# How it was run: as §1
row,Binder,SPOT peptide array binding signal intensity
1,DHPKGPPPPPPPDEK,≤ 0

# Target: CaLsb4
# Assay: as above
# How it was run: as §1
row,Binder,SPOT peptide array binding signal intensity
1,DHPKGPPPPPPPDEK,20.5

# Target: CaMyo5
# Assay: as above
# How it was run: as §1
row,Binder,SPOT peptide array binding signal intensity
1,DHPKGPPPPPPPDEK,38.8

# Target: CaNbp2
# Assay: as above
# How it was run: as §1
row,Binder,SPOT peptide array binding signal intensity
1,DHPKGPPPPPPPDEK,≤ 0

# Target: CaRvs167
# Assay: as above
# How it was run: as §1
row,Binder,SPOT peptide array binding signal intensity
1,DHPKGPPPPPPPDEK,0.667

# Target: CaRvs167-3
# Assay: as above
# How it was run: as §1
row,Binder,SPOT peptide array binding signal intensity
1,DHPKGPPPPPPPDEK,≤ 0

# Target: CaSho1
# Assay: as above
# How it was run: as §1
row,Binder,SPOT peptide array binding signal intensity
1,DHPKGPPPPPPPDEK,7.5

# Target: CaSla1-D1-D2
# Assay: as above
# How it was run: as §1
row,Binder,SPOT peptide array binding signal intensity
1,DHPKGPPPPPPPDEK,12

# Target: CaSla1-D3
# Assay: as above
# How it was run: as §1
row,Binder,SPOT peptide array binding signal intensity
1,DHPKGPPPPPPPDEK,2.75

# Target: ScAbp1
# Assay: as above
# How it was run: as §1
row,Binder,SPOT peptide array binding signal intensity
1,DHPKGPPPPPPPDEK,4

# Target: ScBbc1
# Assay: as above
# How it was run: as §1
row,Binder,SPOT peptide array binding signal intensity
1,DHPKGPPPPPPPDEK,3.5

# Target: ScBem1-D1
# Assay: as above
# How it was run: as §1
row,Binder,SPOT peptide array binding signal intensity
1,DHPKGPPPPPPPDEK,4

# Target: ScBzz1-D1
# Assay: as above
# How it was run: as §1
row,Binder,SPOT peptide array binding signal intensity
1,DHPKGPPPPPPPDEK,3400

# Target: ScBzz1-D2
# Assay: as above
# How it was run: as §1
row,Binder,SPOT peptide array binding signal intensity
1,DHPKGPPPPPPPDEK,45

# Target: ScCyk3
# Assay: as above
# How it was run: as §1
row,Binder,SPOT peptide array binding signal intensity
1,DHPKGPPPPPPPDEK,1

# Target: ScFus1
# Assay: as above
# How it was run: as §1
row,Binder,SPOT peptide array binding signal intensity
1,DHPKGPPPPPPPDEK,8.5

# Target: ScHof1
# Assay: as above
# How it was run: as §1
row,Binder,SPOT peptide array binding signal intensity
1,DHPKGPPPPPPPDEK,1

# Target: ScHse1
# Assay: as above
# How it was run: as §1
row,Binder,SPOT peptide array binding signal intensity
1,DHPKGPPPPPPPDEK,2

# Target: ScLsb1
# Assay: as above
# How it was run: as §1
row,Binder,SPOT peptide array binding signal intensity
1,DHPKGPPPPPPPDEK,1

# Target: ScLsb2
# Assay: as above
# How it was run: as §1
row,Binder,SPOT peptide array binding signal intensity
1,DHPKGPPPPPPPDEK,≤ 0

# Target: ScLsb3
# Assay: as above
# How it was run: as §1
row,Binder,SPOT peptide array binding signal intensity
1,DHPKGPPPPPPPDEK,≤ 0

# Target: ScLsb4
# Assay: as above
# How it was run: as §1
row,Binder,SPOT peptide array binding signal intensity
1,DHPKGPPPPPPPDEK,0.5

# Target: ScMyo3
# Assay: as above
# How it was run: as §1
row,Binder,SPOT peptide array binding signal intensity
1,DHPKGPPPPPPPDEK,1750

# Target: ScMyo5
# Assay: as above
# How it was run: as §1
row,Binder,SPOT peptide array binding signal intensity
1,DHPKGPPPPPPPDEK,1380

# Target: ScNbp2
# Assay: as above
# How it was run: as §1
row,Binder,SPOT peptide array binding signal intensity
1,DHPKGPPPPPPPDEK,18.5

# Target: ScPex13
# Assay: as above
# How it was run: as §1
row,Binder,SPOT peptide array binding signal intensity
1,DHPKGPPPPPPPDEK,≤ 0

# Target: ScRvs167
# Assay: as above
# How it was run: as §1
row,Binder,SPOT peptide array binding signal intensity
1,DHPKGPPPPPPPDEK,0.5

# Target: ScSho1
# Assay: as above
# How it was run: as §1
row,Binder,SPOT peptide array binding signal intensity
1,DHPKGPPPPPPPDEK,≤ 0

# Target: ScSla1-D1-D2
# Assay: as above
# How it was run: as §1
row,Binder,SPOT peptide array binding signal intensity
1,DHPKGPPPPPPPDEK,≤ 0

# Target: ScSla1-D3
# Assay: as above
# How it was run: as §1
row,Binder,SPOT peptide array binding signal intensity
1,DHPKGPPPPPPPDEK,2.5

# Target: SpAbp1-D1
# Assay: as above
# How it was run: as §1
row,Binder,SPOT peptide array binding signal intensity
1,DHPKGPPPPPPPDEK,8

# Target: SpBbc1
# Assay: as above
# How it was run: as §1
row,Binder,SPOT peptide array binding signal intensity
1,DHPKGPPPPPPPDEK,≤ 0

# Target: SpBzz1-D1
# Assay: as above
# How it was run: as §1
row,Binder,SPOT peptide array binding signal intensity
1,DHPKGPPPPPPPDEK,155
